Screen size: about 360,000 compounds; about 11,000 (3.1%) were called active. Another 2% or so got no clear call; they are omitted. The list comes from a sample in which actives are over-represented; it also holds similar structures and randomly drawn compounds. Values without a mark were called inactive. Cut-off read from the data, not from the text of the source: active = fluorescence intensity above about 16000; inconclusive = no clear call, values can overlap the other calls; inactive = below that.

A short description of this experiment: compound fluorescence in toxin protease inhibitor counterscreen, primary screen, artefact control for toxin protease inhibitor project, biochemical, multiplex microsphere, HTS (AID 624483). As to conditions: compound autofluorescence counterscreen, microsphere flow cytometry; stronger effect = higher value.
Take `COCCn1c(C)cc(C2=NNC(=Nc3ccc(F)cc3)SC2)c1C`: the fluorescence intensity is 20800 (active).
In the case of `Cn1cccc1C1(C(F)(F)F)NCCNC1=O` (stereo not given), the fluorescence intensity was 20400 (active).
`CCOCCCN1C(=O)CN(C2CCCCC2)C(=O)C1c1ccc(OCC)c(OC)c1` (stereo not given): the fluorescence intensity was 15500.
`Cc1ccc(Cn2c(C)c(C(=O)NCc3ccccc3C(F)(F)F)sc2=O)cc1`: the fluorescence intensity was 5600.
In the case of `COc1ccc(-n2ncc3c(SCC(=O)NNC(C)=O)ncnc32)cc1` it was 3990; in that of `CCC1(C)N(O)C(C)(C)C(c2ccc(OC)cc2)=[N+]1[O-]` (stereo not given), 5620.
With `CN(C)CCNC(=O)c1ccc(-c2cn3c(-c4ccc(Oc5ccccc5)cc4)cnc3cn2)cc1`, the fluorescence intensity was 4030.
Then `CCn1c(O)c2ccc(C(=O)N=NC(=O)c3cccnc3)cc2c1O`, with 22400 (active); and `C[C@@H]1CC2=C(C(=O)OC(C)(C)O2)[C@@H](C2CC2)O1`, with 5730; and `O=C(Nc1ccc(OCCO)cc1)c1csc([C@H]2C[C@H](O)[C@@H](CO)O2)n1`, with 4100.
Then `CC(=O)NC(c1cccc(F)c1)c1nc(-c2cccc(F)c2)cs1` (stereo not given), with 2910; and `Cc1ccc(C)c(C(O)c2ncc(-c3cccc4ccccc34)[nH]2)c1` (stereo not given), with 3640.
In the case of `Cc1c(C=O)c2ccccn2c1C(=O)c1ccncc1` it was 20400 (active); in that of `C=CCn1c(C)cc(C2=NNC(=NCC)SC2)c1C`, 2100.
In the case of `CCOC(=O)C1CCN(C(c2cc3cc(C)cc(C)c3[nH]c2=O)c2nnnn2C2CCCCC2)CC1` (stereo not given), the fluorescence intensity was 11300.
Take `CC1(C)OC(=O)C2=C(C[C@@H](C3CCCCC3)O[C@@H]2c2ccc(Cl)cc2)O1`: the fluorescence intensity is 6270.
As for `O=C(CN(C(=O)c1nsc(Cl)c1Cl)c1cccc(F)c1)NC1CCCC1`, the fluorescence intensity is 4350.
Then `O=C(c1ccc(F)cc1)N1CCC(C(=O)N2CCN(S(=O)(=O)c3ccccc3Br)CC2)CC1`, with 6500; and `COc1ccc(-c2nnn(Cc3nc(N)nc(N4CCCCC4)n3)n2)cc1`, with 4610.
As to `Fc1ccc(-c2ccc(-c3nn4c(-c5ccco5)nnc4s3)o2)cc1`, the fluorescence intensity was 3990.
In the case of `Brc1ccc(C2=CC(c3ccco3)n3ncnc3N2)cc1` (stereo not given) it was 9350; in that of `COC(=O)c1ccc(S(=O)(=O)N(CCO)Cc2ccccc2)n1C`, 5690.
Then `COc1ccc(C(=O)NC(=S)Nc2ccccc2N2CCN(S(C)(=O)=O)CC2)cc1OC`, with 22100 (active); and `OC(c1ccccc1)C(CN1CCOCC1)c1ccccc1` (stereo not given), with 4580; and `Cc1nn(-c2ccccc2)c2[nH]c(C(F)(F)F)cc(=O)c12`, with 4600.
On to `CCC(C(=O)Nc1ncccn1)(C(F)(F)F)C(F)(F)F`, for which the fluorescence intensity was 3150.
In the case of `COc1ccc(-c2cc(-c3ccc(N)cc3)nc(N)c2C#N)cc1OC`, the fluorescence intensity was 4760.
As to `Oc1cccc2cc(-c3ccncc3)cnc12`, the fluorescence intensity is 2990.
For `O=C(CSc1ncccn1)N1CCCC1`, the fluorescence intensity is 5480.
Then `CC(C)CCNC(=O)CCNS(=O)(=O)c1ccc(Cl)cc1`, with 19700 (active); and `Cc1ccc(C(=O)NC2CCN(C(=O)N3CCOCC3)CC2)cc1`, with 9950.
In the case of `CCSc1nc(=S)n(CC)c(C)c1C(C)=O` it was 19400 (active).
In the case of `CC1CCCCC1NC(=O)CCS(=O)(=O)c1cccc2nonc12` (stereo not given) it was 4530; in that of `Cc1ccc(S(=O)(=O)N(CC(O)CN2CCCCC2)c2cccc([N+](=O)[O-])c2)cc1` (stereo not given), 3000.
For `COc1cccc(C(O)c2nc(-c3ccc(C)c(C)c3)cs2)c1` (stereo not given), the fluorescence intensity is 3830.
In the case of `OC(c1ccc(Cl)cc1)C(CN1CCOCC1)c1ccccc1` (stereo not given) it was 3680; in that of `C[C@@H]1NC(=O)[C@@]2(C)[C@@H](c3ccccc3)[C@H]3COc4ccccc4[C@@H]3N2C1=O`, 3420; in that of `Nc1cc(N)nc(SCc2ccc(Cl)cc2)n1`, 4250.
In the case of `CCCCn1nc(C(=O)N2CCc3ccccc32)c2ccccc2c1=O` it was 23400 (active).
In the case of `Cc1cc(=O)oc2c3c(cc(OCC(=O)NCC(O)c4ccccc4)c12)OC(C)(C)CC3` (stereo not given) it was 5100.
For the compound `CCCCN(CCCC)CCNC(=O)CN1C(=O)COc2ccc(S(=O)(=O)N3CCOCC3)cc21`, the fluorescence intensity is 5470.
`Cc1ccc(NC(=O)CSc2nnc(-c3cnccn3)n2Cc2ccco2)cc1C`: the fluorescence intensity was 3350.
Take `Cc1ccc(C)c(NC(=O)c2ccc3nccnc3c2)c1`: the fluorescence intensity is 4320.
In the case of `COCCNC(=S)Nc1cc(S(=O)(=O)N2CCOCC2)ccc1N1CCCCC1`, the fluorescence intensity was 3390.
`CCN(CC)C(=O)CSc1nnc(-c2cnccn2)n1-c1ccc(C)cc1`: the fluorescence intensity is 23200 (active).
In the case of `CN1CCN(C(=O)c2ccc(-c3cc4nc(NCc5cccnc5)n(C)c(=O)c4s3)cc2)CC1` it was 3940; in that of `CCCCc1c(-c2ccc(Cl)cc2)ncn1CCc1ccccc1OC`, 6340; in that of `COc1ccc(C(C)(O)c2nc(-c3cc(F)cc(F)c3)cs2)cc1` (stereo not given), 3820.
Then `COc1cc(C=C(OC(C)=O)c2ccc3c(c2)OCO3)cc(OC)c1OC`, with 6370.
With `Cc1ccc(Sc2ccc(NC(=O)c3ccc(F)cc3)cc2C#N)cc1`, the fluorescence intensity is 4940.
For the compound `Cc1noc(C)c1COc1cccc(C(=O)Nc2cccnc2)c1`, the fluorescence intensity was 4200.
On to `COc1ccc(-n2c(=O)[nH]c3cc(C(=O)NCCc4ccc(OC)c(OC)c4)ccc3c2=O)c(OC)c1`, for which the fluorescence intensity is 3790.
In the case of `CC(=O)NC(=S)NNC(=O)c1ccc(Br)cc1` it was 4310; in that of `O=C(NCc1ccco1)c1ccc(Cn2c(=O)c3sccc3n(Cc3ccc(F)cc3)c2=O)cc1`, 5200; in that of `NC(=O)c1ccc(N2CCOCC2)nc1`, 2600.
Then `O=C1c2cccc3c([N+](=O)[O-])ccc(c23)C(=O)N1CC1CCCO1` (stereo not given), with 3530.
Then `CC(=O)Nc1cccc(-c2cc(NC(C)=O)c3ncc(-c4ccccc4)n3c2)c1`, with 3750.
With `Cc1ccc(S(=O)(=O)N2CCN(C(=O)Cc3sc(C)nc3-c3ccc(F)cc3)CC2)c(C)c1`, the fluorescence intensity is 5210.
As for `O=C(CC[C@H]1O[C@@H](n2ccc(=O)[nH]c2=O)[C@H](O)[C@@H]1O)N[C@H](Cc1ccccc1)C(=O)NCc1ccco1`, the fluorescence intensity was 4020.
In the case of `CCN(CC(=O)NCCc1ccccc1)S(=O)(=O)c1ccc(C)cc1` it was 2180.
On to `CCS(=O)(=O)Nc1ccc(C2=NN(S(=O)(=O)c3ccc(F)cc3)C(c3ccco3)C2)cc1` (stereo not given), for which the fluorescence intensity was 17100 (active).
Turning to `O=C(Nc1ccc(S(=O)(=O)N2CCc3ccccc3C2)cc1)c1ccccc1`, the fluorescence intensity was 22600 (active).
Then `COc1ccc(NS(=O)(=O)c2ccc(C(=O)Nc3c(C)n(C)n(-c4ccccc4)c3=O)cc2)cc1`, with 2940; and `CS(=O)(=O)N(Cc1ccc(Cl)cc1)c1ccc(C(=O)NCCSCc2ccco2)cc1`, with 10900; and `CCN(CC)c1ccc(C(=O)OCC(=O)c2ccco2)cc1`, with 4360.
In the case of `Cn1cc(CCC(=O)NCc2ccc3c(c2)OCO3)c2ccccc21` it was 22500 (active).
Consider `CCN(CC)CCNc1nc(-c2ccc(OC(F)F)cc2)c(C)s1`, for which the fluorescence intensity was 4700.
Regarding `Brc1cc(Br)c(Oc2cc(Br)c(Br)cc2Br)cc1Br`, the fluorescence intensity was 5260.
Then `CC(=NC1CCN(Cc2ccccc2)CC1)c1c(O)n(C)c(=O)n(C)c1=O`, with 22500 (active); and `Cc1nc2ccc(NC(=O)C(F)(F)F)cc2o1`, with 21700 (active); and `O=C(NNc1cc(Cl)ccc1Cl)c1cccnc1Cl`, with 4240.
`COc1ccc(NC(=O)NCCN2CCN(c3ccc(C)cc3)CC2)c(Cl)c1`: the fluorescence intensity was 3770.
On to `Cn1ncc(Br)c1C(=O)NCc1cccs1`, for which the fluorescence intensity was 23700 (active).
Then `C=CCc1cccc2cc(C(=O)NC3CCCC3)c(=O)oc12`, with 2230; and `CCOc1nc(-c2ccc(OC)cc2)ccc1-c1noc(-c2cc(OC)c(OC)c(OC)c2)n1`, with 20200 (active); and `CN(C(=O)c1c(Cl)cnn1C)C12CC3CC(CC(C3)C1)C2`, with 2490.
`CC(=O)Nc1cc(-c2ccc(N3CCN(C)CC3)cc2)cn2c(-c3cccc(C(=O)N(C)C)c3)cnc12`: the fluorescence intensity is 2910.
In the case of `Cc1ccc(S(=O)(=O)N(C)CC(=O)OCC(=O)N2CC(=O)Nc3ccccc32)cc1` it was 4160.
Then `CC1(C(=O)NS(=O)(=O)c2ccccc2)CCN1C(=O)C/C=C/c1ccccc1` (stereo not given), with 3600; and `Nc1nc(SC23CC4CC(CC(C4)C2)C3)ns1`, with 3930; and `CCc1ccc(Nc2n[n+](-c3ccccc3)c(-c3cccc(Cl)c3Cl)s2)cc1`, with 4300.
In the case of `O=C(NCCCn1ccnc1)c1cc(-c2ccccc2)on1` it was 3190.
Regarding `Cc1cccc(N)c1SC1CCCCC1O` (stereo not given), the fluorescence intensity is 2470.
In the case of `O=C(Oc1ccccc1)c1ccc2nccnc2c1` it was 16700 (active).
As to `O=C(Nc1ccc2c(c1)OCCO2)C1c2ccccc2OCC(=O)N1Cc1ccccn1` (stereo not given), the fluorescence intensity was 5110.
In the case of `CCOC(=O)c1ccc(NC(=O)c2ccc(NC(=O)C3CCCO3)cc2)cc1` (stereo not given) it was 3420; in that of `CCCCOc1ccc(Cl)cc1CSc1nncn1N`, 20700 (active); in that of `CCOC(=O)N1CCC(NC(=O)CCc2ccccc2)CC1`, 3630.
Then `Nc1nc2c(ncn2[C@@H]2O[C@H](CNCc3ccc(OCCCN4CCOCC4)cc3)[C@@H](O)[C@H]2O)c(=O)[nH]1`, with 6030; and `Cc1ccccc1C(=O)NNC(=O)CN1C(=O)c2ccccc2C1=O`, with 2780.
Turning to `CCCCOC(=O)c1ccc(N2C(=O)CC(N3CCN(C/C=C/c4ccccc4)CC3)C2=O)cc1` (stereo not given), the fluorescence intensity is 22500 (active).
On to `Cc1nc2ccc(S(=O)(=O)NCC(=O)NCCN3CCCCC3C)cc2s1` (stereo not given), for which the fluorescence intensity is 3450.
In the case of `CS(=O)(=O)c1cccc(-c2ccc3nncn3c2)c1`, the fluorescence intensity was 3880.
Then `CC(NCCc1ccc(S(N)(=O)=O)cc1)C(=O)NCc1ccccc1` (stereo not given), with 3370.
For `CC(C)OC(=O)C(C#N)c1nc2ccccc2nc1N1CCN(Cc2ccccc2)CC1` (stereo not given), the fluorescence intensity was 2960.

(Values after PubChem BioAssay AID624483 (NMMLSC, 2012).)
